# Measurements published in PubChem BioAssay AID1345085 (National Center for Advancing Translational Sciences (NCATS), 2018).
# Records with an inconclusive call do not appear. Activity calls are given as the source filed them. Calls follow the shape of the dose curve; as a rule, active = well fitted cell-killing curve with a large enough effect; inconclusive = small, poorly fitted or top-dose-only effect, or effect the other way; inactive = no such curve, though single readings can be large or run the other way.
# Test system: CAOV3
# Experiment: Confirmatory qHTS for gynecologic anti-cancer compounds from libraries of approved drugs and bioactive compounds; also: nearly all actives have a fitted effect of over 55% in size
# Settings: gynecologic cancer cell panel viability, ATPlite luminescence, 48 h; series mostly up to 57.6 µM
# Procedure, shortened: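 IC50 values derive from an ATPlite ATP-content luminescence assay following 48 h treatment at 37 C. Each compound ran as an 11-concentration, threefold series (57.5 uM to 0.977 nM); HEK 293T served as control line for selectivity index.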
# Potency is read from the fitted curve at half-maximal effect.
row,Compound,Potency
1,Cc1ccc(C(=O)N(CCCN)C(c2oc3cc(Cl)ccc3c(=O)c2Cc2ccccc2)C(C)C)cc1 (stereo not drawn),27.3 µM (active)
2,CC[C@@]1(O)C(=O)OCc2c1cc1n(c2=O)Cc2c-1nc1ccccc1c2/C=N/OC(C)(C)C,0.0968 µM (active)
3,CS(=O)(=O)c1ccc(C(=O)Nc2ccc(Cl)c(-c3ccccn3)c2)c(Cl)c1,inactive
4,O=C1NC(=O)C(c2cnc3ccccn23)=C1c1cn2c3c(cccc13)CN(C(=O)N1CCOCC1)CC2,inactive
5,Cc1csc(NC(=O)c2sc3nc4c(c(C(F)(F)F)c3c2N)CCC4)n1,1.72 µM (active)
6,COc1cc2c(cc1-c1c(C)noc1C)ncc1[nH]c(=O)n(C(C)c3ccccn3)c12 (stereo not drawn),1.09 µM (active)
7,CC(=O)c1cnc2ccc(-c3cc(Cl)c(O)c(Cl)c3)nc2c1NC1CCC(CN(C)C)CC1 (stereo not drawn),0.157 µM (active)
8,CN1CCN(CCOc2cc(OC3CCOCC3)c3c(Nc4c(Cl)ccc5c4OCO5)ncnc3c2)CC1,inactive
9,Cc1ccc(C(N)=O)cc1Nc1nccc(-c2cn(C(C)C)c3cnccc23)n1,17.2 µM (active)
10,CCc1c2c(nc3ccc(O)cc13)-c1cc3c(c(=O)n1C2)COC(=O)[C@]3(O)CC,0.0385 µM (active)
11,CN1CCN(Cc2ccc(NC(=O)Nc3ccc(Oc4cc(NC(=O)C5CC5)ncn4)cc3)cc2C(F)(F)F)CC1,13.7 µM (active)
12,N#CC1(c2cccc(C(=O)Nc3cc(Oc4ccc5nc(NC(=O)C6CC6)sc5n4)ccc3F)c2Cl)CC1,inactive
13,CC(C)n1nc(-c2cc3cc(O)ccc3[nH]2)c2c(N)ncnc21,19.3 µM (active)
